# Experimental data reported in ChEMBL document CHEMBL1157539, “Thousands of chemical starting points for antimalarial lead identification” (Nature, 2010).
# Assays:
# Type in all cases: functional
# [1] = system: Plasmodium falciparum; assay: GSK_TCMDC: Inhibition of Plasmodium falciparum 3D7 in whole red blood cells, using parasite LDH activity as an index of growth. Test compounds present at 2uM
# [2] = system: Plasmodium falciparum; assay: GSK_TCMDC: Inhibition of Plasmodium falciparum Dd2 in whole red blood cells, using parasite LDH activity as an index of growth. Test compounds present at 2uM
# [3] = system: HepG2; assay: GSK_TCMDC: Percent inhibition of human HepG2 cell line. Test compounds present at 10uM.
Structure (SMILES),Inhibition [1] [%],Inhibition [2] [%],Inhibition [3] [%]
Cc1cc(N[C@@H](Cc2ccccc2)C(=O)NCCOc2ccccc2)nc(NCc2ccccc2C)n1.O=C(O)C(F)(F)F,100,80,32
NC1=Nc2ccc(Cl)cc2C1(O)c1ccccc1 (configuration not stated),100,51,0
Cc1nc(C)n(CC(=O)Nc2cccc(-c3cccc(-c4nc5cc(C(F)(F)F)ccc5[nH]4)c3)c2)n1,100,96,62
CCCc1cc(Cc2cnc(N)nc2N)cc(CCC)c1OCCCCCC(=O)OCC,95,0,12
CC(C)CNCc1ccc(-c2cccc(CNC3CCN(Cc4ccccc4)CC3)c2)cc1.O=C(O)C(F)(F)F,100,100,34
O=C(NCCCCN1CCN(c2ccc3c(c2)CCC3)CC1)c1ccc(NC(=O)c2ccc(Cl)cc2)cc1,98,35,38
Cc1cc(N2CCC(N(C)C)C2)nc(Nc2ccc(Cl)cc2)n1 (configuration not stated),99,17,11
Cc1cc(O)c2c3c1C(=O)C=C1C3c3c(c(O)cc(O)c3C(=O)C1(C)C)C2=O (configuration not stated),98,46,45
Nc1ccc2nc(C=Cc3ccccc3)[nH]c2c1,92,89,7
CCN(C(=O)NC)C1c2cc(C#N)ccc2OC(C)(C)C1O (configuration not stated),96,2,3
C=CCC(CC=C)N1C(=O)C(c2ccccc2)(c2ccccc2)N=C1N.O=CO,98,97,35
CC[C@H](C)[C@H](NC(=O)[C@H](CC1CCCCC1)[C@H](CC)N(O)C=O)C(=O)Nc1ccccn1,96,95,14
Cc1nnsc1C(=O)Nc1cccc(-c2csc(-c3nc4ccccc4[nH]3)c2)c1,94,50,51
CC(=O)NC1=NC(C)(C)N(OCc2ccc(Cl)c(Cl)c2)C(NC(C)=O)=N1,94,97,68
O=c1cc(NCCCNCc2cc(Br)ccc2F)[nH]c2ccccc12,95,14,0
O=C(C=Cc1ccc(Cl)c(Cl)c1)NCCCCCN1CCC(CCCNC(=O)C2CC2c2ccccc2)CC1 (configuration not stated),95,12,45
CCC(CC)(Cc1ccccc1)NC(=O)[C@H](Cc1ccc(OC)c(OC)c1)Nc1ccc(C#N)c2ccccc12.O=C(O)C(F)(F)F,90,69,16
CCn1c(-c2nonc2N)nc2c(-c3cccc(NC(=O)Nc4ccc(Cl)cc4)c3)ncc(OCCCN)c21.O=C(O)C(F)(F)F,96,72,26
Cc1cc(Nc2ccc(Cl)cc2)n2nc(C(F)(F)F)nc2n1,97,95,5
O=C(Nc1ccc(-c2ccc(CN3CCNCC3)cc2)cc1)c1cccc(Cl)c1.O=C(O)C(F)(F)F,91,16,58
O=C(Nc1cccc(-c2ccc(-c3nc4cc(C(F)(F)F)ccc4[nH]3)cc2)c1)c1csnn1,98,93,23
COc1ccc(-c2nc(NC(=O)CSc3ccccc3)sc2C)cc1,94,31,6
CCN1CCN(c2cc(C)c3cc(NC(=O)c4cccc(Cl)c4)ccc3n2)CC1,100,58,4
Br.Oc1ccccc1CCNC1CCc2ccccc2C1 (configuration not stated),96,95,0
COc1ccc(NC(=O)[C@H](Cc2ccccc2)Nc2cc(C)nc(NCCOc3ccccc3)n2)cc1.O=C(O)C(F)(F)F,98,25,11
CC1CN(Cc2ccc(-c3ccc(-c4nc5cc(F)ccc5[nH]4)cc3)cc2)CC(C)O1.O=C(O)C(F)(F)F (configuration not stated),96,93,40
COc1ccc(CNC(=O)NC2CCN(c3ccnc(Nc4ccc(OC)cc4)n3)C2)cc1 (configuration not stated),87,80,27
CCCC(CNCc1ccccc1)CNc1cc(=O)c2ccccc2[nH]1 (configuration not stated),86,21,2
CCc1ccc(NC(=O)c2ccc(CN3CCCN(Cc4cccs4)CC3)cc2)cc1.O=C(O)C(F)(F)F,87,0,57
